Test results: PubChem BioAssay (Tox21)
Results filed as inconclusive are left out. Activity calls are given as the source filed them. Unless noted, the call rests on the fitted dose curve; in most records, active means well fitted curve in the direction sought with a large enough effect in the repeat runs; inconclusive means weak or mixed curves; inactive means no such curve, though single readings can be large; an effect the other way counts as inactive or inconclusive.

What was measured:
[1] = qHTS assay for small molecule agonists of the p53 signaling pathway (AID 651631; calls by dose curve; further: nearly all actives have a fitted effect of over 15% in size)
Outline: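 HCT-116 cells carrying a beta-lactamase reporter under p53 response elements were dosed with compound for 16 h at 37 °C. LiveBLAzer B/G FRET substrate was then added for 2 h at room temperature, and fluorescence intensity was read to detect pathway agonism.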

[2] = qHTS assay for small molecules that induce genotoxicity in human embryonic kidney cells expressing luciferase-tagged ATAD5 (AID 651632); further: nearly all actives have a fitted effect of over 15% in size
Outline: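 Test compounds were delivered by pin tool onto HEK293T reporter cells (2,000/well) expressing ATAD5 fused to luciferase. After 16 hr at 37C, 5% CO2, Amplite was added for 30 min at room temperature and luminescence was measured.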

[3] = qHTS assay for small molecule agonists of the p53 signaling pathway - cell viability (AID 651633; calls by dose curve;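 further: p53RE-bla HCT reporter cells with a stable beta-lactamase p53 reporter; series mostly up to about 83 µM; nearly all actives have a fitted effect of over 30% in size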)
Outline: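 p53RE-bla cells, seeded at 4,000 per well and rested 5 h at 37 C/5% CO2, received compounds in DMSO for 16 h at 37 C. CellTiter-Glo was then added, and luminescence was read after 30 min at room temperature to gauge cytotoxicity.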

[4] = qHTS assay for small molecules that induce genotoxicity in human embryonic kidney cells expressing luciferase-tagged ATAD5 - cell viability (AID 651634; calls by dose curve; further: nearly all actives have a fitted effect of over 25% in size)
Outline: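 Quantitative high-throughput format. HEK293T cells expressing ATAD5 fused to luciferase were plated at 2,000 cells/well and treated 15.5 hr with compound versus DMSO. Viability was determined by fluorescent live-cell protease substrate, 30 min at 37C.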

[5] = qHTS assay for small molecule disruptors of the mitochondrial membrane potential - cell viability (AID 720634; calls by dose curve;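 further: human HepG2 liver cancer cells; series mostly up to about 83 µM; nearly all actives have a fitted effect of over 20% in size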)
Outline: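 Same-well counter-screen: following the MMP dye addition, CellTiter-Glo was added to 1 hr compound-treated HepG2 cells and luminescence read after 30 min at room temperature.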

[6] = qHTS assay for small molecule disruptors of the mitochondrial membrane potential (AID 720635)
Outline: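 HepG2 cells (2,000/well) attached overnight at 37C, then took compound for 1 hr at 37C, 5% CO2. Mito-MPS dye was added for 30 min; fluorescence was read at 490/535 nm (monomers) and 540/590 nm (aggregates).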

[7] = qHTS assay to test for compound auto fluorescence at 590 nm (red) in HepG2 cells (AID 720674)
Outline: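 Compound auto-fluorescence is scored relative to Rose Bengal sodium, measured at 540/590 nm in live HepG2 cultures after 1 hr compound contact (37 C, 5% CO2).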

[8] = qHTS assay to test for compound auto fluorescence at 535 nm (green) in HepG2 cells (AID 720675)
[9] = qHTS assay to test for compound auto fluorescence at 460 nm (blue) in HEK293 cells (AID 720678)
Outline: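 Intrinsic compound fluorescence is recorded in live HEK293 cultures after overnight incubation at 37C, 5% CO2, using excitation 405 nm and emission 460 nm. Values are referenced to triamterene.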

[10] = qHTS assay to test for compound auto fluorescence at 590 nm (red) in HEK293 cells (AID 720679)
Outline: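 Red autofluorescence, HEK293 cells: 2,000 cells/well; attach 4-5 hr 37C; add 23 nL cpd or DMSO; incubate o/n 37C 5% CO2; read Ex540/Em590; Rose Bengal sodium reference.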
On the % scale 0 is the no-effect control and ±100 the full control effect.

CCOC(=O)c1ccc(C)cc1
inactive: outcome [1] | Potency [2] | outcome [3] | Potency [4] | Potency [5] | Potency [6] | outcome [7] | outcome [8] | outcome [9] | outcome [10]

CCCc1cc(C(N)=S)ccn1
inactive: outcome [1] | Potency [2] | outcome [3] | Potency [4] | Potency [5] | Potency [6] | outcome [7] | outcome [8] | outcome [9] | outcome [10]

Cn1c(N)c(N=O)c(=O)n(C)c1=O
inactive: outcome [1] | Potency [2] | outcome [3] | Potency [4] | Potency [5] | Potency [6] | outcome [7] | outcome [8] | outcome [9] | outcome [10]

CCCCCCOC(=O)CCCCC(=O)OCCCCCC
inactive: outcome [1] | Potency [2] | outcome [3] | Potency [4] | Potency [5] | Potency [6] | outcome [7] | outcome [8] | outcome [9] | outcome [10]

CCCN(CCC)CCc1cccc2c1CC(=O)N2
inactive: outcome [1] | Potency [2] | outcome [3] | Potency [4] | Potency [5] | Potency [6] | outcome [7] | outcome [8] | outcome [9] | outcome [10]

O=C1NC(=O)[C@@]2(CCOc3ccc(F)cc32)N1
inactive: outcome [1] | Potency [2] | outcome [3] | Potency [4] | Potency [5] | Potency [6] | outcome [7] | outcome [8] | outcome [9] | outcome [10]

COC(=O)[C@@H](N)Cc1ccc(O)c(O)c1
inactive: outcome [1] | Potency [2] | outcome [3] | Potency [4] | Potency [5] | Potency [6] | outcome [7] | outcome [8] | outcome [9] | outcome [10]

CCCCCCCCCCCC
inactive: outcome [1] | Potency [2] | outcome [3] | Potency [4] | Potency [5] | Potency [6] | outcome [7] | outcome [8] | outcome [9] | outcome [10]

CCSC(=O)N(CC(C)C)CC(C)C
inactive: outcome [1] | Potency [2] | outcome [3] | Potency [4] | Potency [5] | Potency [6] | outcome [7] | outcome [8] | outcome [9] | outcome [10]

CCCCCCCCCCCCCC=O
inactive: activation [1] -3.36% [at 8.3 µM] | activation [2] 2.51% [at 8.08 µM] | activity change, negative = cytotoxicity [3] 18.4% [at 8.08 µM] | activity, negative = cytotoxicity [4] 13.3% [at 8.08 µM] | activity change, negative = cytotoxicity [5] 12.2% [at 8.08 µM] | ratio activity, negative = MMP loss [6] 25.8% [at 8.08 µM] | fluorescence, relative to Rose Bengal [7] 0.0167% [at 3.72 µM] | fluorescence, % of fluorescein control [8] 0.0875% [at 3.72 µM] | fluorescence, % of triamterene [9] -0.166% [at 3.72 µM] | fluorescence, % of fluorescent control [10] -0.804% [at 3.72 µM]

CCN1CCC[C@H]1CNC(=O)c1cc(S(N)(=O)=O)ccc1OC
inactive: outcome [1] | Potency [2] | outcome [3] | Potency [4] | Potency [5] | Potency [6] | outcome [7] | outcome [8] | outcome [9] | outcome [10]

CCCCOCCOCCOCCCC
inactive: outcome [1] | Potency [2] | outcome [3] | Potency [4] | Potency [5] | Potency [6] | outcome [7] | outcome [8] | outcome [9] | outcome [10]

O=C(O)COc1nn(Cc2ccccc2)c2ccccc12
inactive: outcome [1] | Potency [2] | outcome [3] | Potency [4] | Potency [5] | Potency [6] | outcome [7] | outcome [8] | outcome [9] | outcome [10]

CCC(C)C1CCCCC1=O (centres undefined)
inactive: outcome [1] | Potency [2] | outcome [3] | Potency [4] | Potency [5] | Potency [6] | outcome [7] | outcome [8] | outcome [9] | outcome [10]

C/C=C(\C)C#N
inactive: outcome [1] | Potency [2] | outcome [3] | Potency [4] | Potency [5] | outcome [7] | outcome [8] | outcome [9] | outcome [10]

C=CCCCCCCCCC=O
inactive: outcome [1] | Potency [2] | outcome [3] | Potency [4] | Potency [5] | outcome [7] | outcome [8] | outcome [9] | outcome [10]

O=c1cc(CO)occ1O
inactive: outcome [1] | Potency [2] | outcome [3] | Potency [4] | Potency [5] | Potency [6] | outcome [7] | outcome [9] | outcome [10]

CN1CCC(=C2c3ccccc3CC(=O)c3sccc32)CC1
inactive: outcome [1] | Potency [2] | outcome [3] | Potency [4] | Potency [5] | outcome [7] | outcome [8] | outcome [9] | outcome [10]

C[N+](C)(C)CCCCCC[N+](C)(C)C
inactive: outcome [1] | Potency [2] | outcome [3] | Potency [4] | Potency [5] | outcome [7] | outcome [8] | outcome [9] | outcome [10]

CN1CCCC1
inactive: outcome [1] | Potency [2] | outcome [3] | Potency [4] | Potency [5] | outcome [7] | outcome [8] | outcome [9] | outcome [10]

COc1ccccc1OCC(O)CN1CCN(CC(=O)Nc2c(C)cccc2C)CC1 (centres undefined)
inactive: outcome [1] | Potency [2] | outcome [3] | Potency [4] | Potency [5] | outcome [7] | outcome [8] | outcome [9] | outcome [10]

OC[C@]1(O)OC[C@@H](O)[C@H](O)[C@@H]1O
inactive: outcome [1] | Potency [2] | outcome [3] | Potency [4] | Potency [5] | Potency [6] | outcome [7] | outcome [9] | outcome [10]

COc1ccc(CCN(C)CCCC(C#N)(c2cc(OC)c(OC)c(OC)c2)C(C)C)cc1OC (centres undefined)
inactive: outcome [1] | Potency [2] | outcome [3] | Potency [4] | Potency [5] | outcome [7] | outcome [8] | outcome [9] | outcome [10]

N=C(N)c1ccccc1
inactive: outcome [1] | Potency [2] | outcome [3] | Potency [4] | Potency [5] | outcome [7] | outcome [8] | outcome [9] | outcome [10]

COc1cc(C(=O)N2CCCCCCC2)cc(OC)c1OC
inactive: outcome [1] | Potency [2] | outcome [3] | Potency [4] | Potency [5] | outcome [7] | outcome [8] | outcome [9] | outcome [10]
